In the library only some 3.2% were active in any assay of this set; here they are far more common.
14-3-3 Bad PPI: inhibitors of 14-3-3 zeta/Bad binding, primary screen, biochemical, TR-FRET, bovine 14-3-3 zeta; 14-3-3 protein zeta/delta (Bos taurus), P63103; TR-FRET 14-3-3zeta/Dy647-pBad peptide displacement, 1 h; inhibition, % at 21.7 µM; hit rate 0.71% among 220,000;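 active = inhibition above about 70%, limit read from the data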;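 note: 0% = full 14-3-3 plus peptide FRET controls and 100% = background without 14-3-3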
Target sequence (P63103 whole entry, looked up): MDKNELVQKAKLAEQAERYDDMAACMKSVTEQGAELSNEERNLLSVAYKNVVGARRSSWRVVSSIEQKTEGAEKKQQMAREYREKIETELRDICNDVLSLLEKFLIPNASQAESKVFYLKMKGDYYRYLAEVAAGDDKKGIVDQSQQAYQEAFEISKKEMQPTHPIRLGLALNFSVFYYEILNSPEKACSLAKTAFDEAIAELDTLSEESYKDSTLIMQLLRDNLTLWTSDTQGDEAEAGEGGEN
Mcl1-Bid inh: Mcl-1/Bid binding inhibitors, primary screen, biochemical, TR-FRET, 1536-well | Induced myeloid leukemia cell differentiation protein Mcl-1 (Homo sapiens), Q07820 | TR-FRET Mcl-1/Bid-Dy647 peptide binding | inhibition, % at 21.7 µM | hit rate 0.97% among 220,000 | AID 1021, 2008;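 active = compounds that cut the binding signal by more than half at the single screening dose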;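 note: His-tagged Mcl-1 with europium anti-His antibody binding Bid BH3 peptide; 0% = Mcl-1 plus peptide wells and 100% = peptide-only wells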
Mcl1-Noxa inh: Mcl-1/Noxa binding inhibitors, primary screen, biochemical, TR-FRET, 1536-well; Induced myeloid leukemia cell differentiation protein Mcl-1 (Homo sapiens), Q07820; TR-FRET Mcl-1/Noxa peptide binding, 2 h; inhibition, % at 21.7 µM; hit rate 1.5% among 220,000; AID 1022, 2008;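 active = compounds that cut the protein-peptide binding signal by more than 50% relative to plate controls in a single-dose test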;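 note: His-tagged Mcl-1 with rhodamine Noxa BH3 peptide and terbium anti-His antibody; 0% = Mcl-1 plus Noxa peptide wells and 100% = peptide-only wells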
Bim-Mcl-1: inhibitors of Bim peptide binding to Mcl-1, primary screen, biochemical, bead-based flow cytometry, multiplex; Bim peptide-Mcl-1 binding; inhibition, % at 10 µM; hit rate 0.1% among 190,000; in the data active = inhibition above about 40%;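 note: 0% = no compound tracer wells and 100% = peptide blocker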
p47phox inh: p47phox/p22phox peptide binding inhibitors, primary screen, biochemical, uHTS, NADPH oxidase regulatory subunit; Neutrophil cytosol factor 1 (Homo sapiens), P14598; fluorescence polarization, 2 h; inhibition, % at 24.7 µM; hit rate 0.53% among 220,000;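 active = inhibition above about 30%, limit read from the data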;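 note: 0% = p47phox with labelled peptide and 100% = labelled peptide alone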
Target sequence (P14598 whole entry, looked up): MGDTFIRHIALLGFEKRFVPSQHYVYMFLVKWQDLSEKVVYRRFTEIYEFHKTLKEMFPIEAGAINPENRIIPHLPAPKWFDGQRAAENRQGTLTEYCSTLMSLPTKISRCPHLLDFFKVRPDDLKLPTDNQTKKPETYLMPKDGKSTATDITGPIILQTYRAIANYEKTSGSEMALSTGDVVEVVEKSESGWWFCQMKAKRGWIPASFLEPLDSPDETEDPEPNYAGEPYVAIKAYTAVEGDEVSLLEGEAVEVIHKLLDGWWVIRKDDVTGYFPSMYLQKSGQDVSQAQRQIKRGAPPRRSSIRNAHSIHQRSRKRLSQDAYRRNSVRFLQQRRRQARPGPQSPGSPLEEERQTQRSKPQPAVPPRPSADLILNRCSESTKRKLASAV
An asterisk follows results filed as active; x = not tested or not shown; ! = not confirmed by another sample; [ ] = dose if it differs, or a comment.

SMILES | 14-3-3 Bad PPI | Mcl1-Bid inh | Mcl1-Noxa inh | Bim-Mcl-1 | p47phox inh
COc1ccc(OCC(=O)Nc2ccc(N3CCCCC3)cc2)cc1 | -11 | -45 | 20 | 0 | 2
COc1ccccc1Nc1nccc(N(C)C)c1C#N | 5 | -11 | 14 | -2 | -1
CCOC(=O)c1nc(SC)n(C)c1C(=O)OCC | 4 | -8 | 14 | x | -5
S=C(Cc1cccnc1)N1CCOCC1 | 5 | -18 | 21 | -11 | -3
O=C1N=C(c2ccccc2)S/C1=C\c1cccs1 | 22 | -28 | 72* | -8 | -19
O=C(O)c1ccccc1C(=O)c1ccc(Br)s1 | -2 | -20 | 54* | 1 | -10
COC(=O)/C=C/c1ccc(OC(=O)c2ccncc2)cc1 | 5 | -36 | 3 | -1 | -5
O=C(Nc1ccc(OC(F)(F)F)cc1)C1CCCN(S(=O)(=O)c2cccnc2)C1 (centres undefined) | 82* | 1 | 6 | -1 | 7
COc1ccc(CN2CCN(c3ccccn3)CC2)c(OC)c1 | 59 | 56* | 24 | 0 | 5
O=C(Cc1cccs1)N=Nc1c(O)[nH]c2ccc(Br)cc12 | -12 | -4 | 44 | x | -8
O=C(NCCN1CCCCC1)c1ccc(Oc2cc(Cl)cc(Cl)c2)o1 | -1 | 3 | -4 | x | 30*
CC(C)CNC(=S)N1CCC(C(=O)c2ccc3c(c2)OCCO3)CC1 | -14 | -45 | -2 | 3 | -5
CC(C)(C)C1c2[nH]c3ccccc3c2CCN1Cc1cccc(OCCO)c1 (centres undefined) | -10 | -29 | 18 | 0 | 2
CCOC(=O)NC(=O)C(/C=N/c1sccc1C(=O)OC)=C(\C)O | -6 | -26 | -16 | 0 | -6
O=C(O)C1CCCCC1C(=O)Nc1nc(-c2ccc(Cl)s2)cs1 (centres undefined) | 14 | -114 | 71* | 1 | -12
COc1cc(-c2nnc(-c3ccccc3)o2)cc(OC)c1OC | 7 | -6 | 2 | -3 | 32*
COc1ccc2nc(NC(=O)c3cccc(-c4cc5ccccc5oc4=O)c3)sc2c1 | 69 | 87* | 54* | -2 | 39*
O=C(CSc1nc2ccccc2[nH]1)Nc1nc(-c2cccc(Br)c2)cs1 | 2 | -75 | -11 | -2 | -26
COc1ccc(Br)cc1CN1CCN(C(=O)c2ccc(OC)c(OC)c2)CC1 | 22 | 37 | 41 | -1 | 8
CCOC(=O)CCCC(=O)N1CCOCCOCCOCC1 | 2 | -5 | -1 | x | 8
COc1cc(C=C2C(=O)OC(c3ccccc3)OC2=O)cc(Br)c1O (centres undefined) | 13 | -14 | 35 | 0 | -23
CC(C)(C)NC(=O)CSc1nc2[nH]ncc2c(=O)[nH]1 | -17 | -14 | 25 | 2 | -13
Cc1[nH]n(-c2ccccc2)c(=O)c1C(C[N+](=O)[O-])c1ccc(Cl)cc1 (centres undefined) | -14 | 13 | 11 | -7 | -7
O=C1NC(c2ccccc2Cl)=N/C1=C/c1ccco1 | 1 | -47 | 61* | x | -11
Cn1cc(/C=N/NC(=O)c2cc3cc(Br)ccc3o2)c2ccccc21 | 2 | -26 | 13 | x | -21
SMILES | 14-3-3 Bad PPI | Mcl1-Bid inh | Mcl1-Noxa inh | Bim-Mcl-1 | p47phox inh
CCc1cccc(C)c1NC(=O)CN(C)Cc1ccccc1F | -5 | -10 | 6 | -3 | 16
O=C(Nc1ccccc1)Nc1ccc2ncoc2c1 | -9 | -27 | 15 | 91* | 5
NC1CCN(c2c(F)cc3c(=O)c(C(=O)O)cn(C4CC4)c3c2Cl)C1 (centres undefined) | 28 | 63* | -37 | x | 8
O=C(c1ccc(-n2cccc2)cc1)N1CCN(Cc2ccccc2)CC1 | 91* | -25 | 6 | 1 | 5
COc1ccc(/C=C/C(=O)C(C(N)=O)=C2SCCS2)cc1 | 4 | -9 | 20 | 17 | 23
N=c1oc2cc(O)ccc2cc1C(=O)Nc1nc2ccccc2s1 | 26 | 72* | 100* | 0 | 18
Cc1cccc(OCC(=O)Nc2ccc(N3CCCC3)cc2)c1C | -6 | -24 | 62* | 20 | 5
COc1ccc(C(=O)Nc2ccccc2C(=O)N2CCCCC2C)cc1 (centres undefined) | -7 | -21 | 0 | 4 | -12
CCOc1cc(CN2CCN(c3ccc(C(C)=O)cc3)CC2)ccc1OC | 89* | 37 | 4 | 1 | -3
CCOc1cc(CN2CCN(c3cccc(C(F)(F)F)c3)CC2)ccc1OC | 70* | 11 | 28 | 1 | 17
CCCNC(=S)N1CC2(C)CN(C(=O)C(=O)OCC)CC(C)(C1)C2=O | -4 | -59 | 20 | 0 | -11
COc1cccc(/C=N/NC(=O)c2cc3cc([N+](=O)[O-])ccc3s2)c1O | 61 | 84* | 68* | 6 | 26
COc1cccc(N2CCN(C3CC(=O)N(c4ccc(Cl)c(Cl)c4)C3=O)CC2)c1 (centres undefined) | -11 | 59* | 12 | -1 | -15
Cc1cc(N2CC(C)OC(C)C2)n2cc(-c3ccccc3)nc2n1 (centres undefined) | 16 | 80* | 34 | 0 | 0
CCNC(=S)N1CCn2cccc2C1c1ccc(F)cc1 (centres undefined) | -9 | -34 | -1 | -1 | 40*
CCCN(CC(=O)Nc1ccccc1C)C(=O)CCl | -3 | -9 | 12 | 0 | -2
CCOC(=O)c1cc(-c2ccccc2)sc1NC(=O)C(C)(C)C | -2 | -2 | 9 | 0 | 5
O=C(COc1ccccc1F)NCC(c1ccco1)N1CCCC1 (centres undefined) | -17 | -31 | 1 | -6 | -1
COc1cc(/C=N/Nc2nc3ccccc3[nH]2)cc(OC)c1O | 4 | -67 | 73* | 0 | -30
OCCN(Cc1ccccc1)Cc1cccc(Cl)c1Cl | 88* | 31 | 19 | -7 | 0
CC(=O)Nc1ccc(-n2cc(-c3ccccc3)[nH]c2=S)cc1 | -2 | -31 | 53* | -7 | -7
CCOc1ccc(NC(=O)CC2C(=O)N(c3ccccc3)C(=S)N2Cc2ccccn2)cc1 (centres undefined) | 5 | -12 | 8 | -1 | -3
COC(=O)N/N=C/c1cc(N=Nc2ccccc2Cl)ccc1O | 16 | 7 | 88* | x | 0
O=C1c2sc3nc4ccccc4n3c2C(=O)N1c1ccccc1Cl | 3 | -17 | 62* | -12 | 2
CC(=O)Nc1c(NC(=O)CC#N)[nH]c2c(c1=O)c(=O)n(C)c(=O)n2C | 2 | -23 | 20 | -3 | -5

Bioassay records as filed in PubChem.
